Measurements taken from PubChem BioAssay.

Test: binders from COS7 lysate, DM2A8 probe, primary screen, torsin A project, cell lysate, small-molecule microarray, fluorescence 635/667 (AID 1065)
Conditions: higher = more signal, COS7 lysate expressing mutant human TOR1A

Row | Compound | composite z-score
1 | CC(C)CON=C1[C@H]2CCn3c(=O)n(-c4ccccc4)c(=O)n3[C@H]2[C@H](O)[C@@H]2O[C@H]12 | -0.0519
2 | O=C1C[C@@H](O)[C@@H](O)[C@@H]2[C@@H]3C(=O)N(c4cccc(Oc5ccccc5)c4)C(=O)[C@@H]3CC[C@@H]12 | 0.272
3 | CO[C@H]([C@@H](C)[C@H](OC)c1ccccc1)[C@H](C)[C@@H](OC)[C@H](C)C(C)=O | -0.292
4 | Cc1ccc(S[C@]2(C(=O)NCC(F)(F)F)CC(=O)N(Cc3ccccc3Cl)[C@@H]2c2ccc(CO)cc2I)cc1 | -0.193
5 | O=C1O[C@@H](c2ccccc2)[C@@H](c2ccccc2)N2[C@@H](c3ccc(O)cc3)[C@]3(C(=O)Nc4ccccc43)[C@@H](C(=O)O)[C@H]12 | 0.227
6 | COCCNC(=O)OCC1CCCC2(CC(OC(=O)NCCc3ccc(F)cc3)CC(CCC(=O)N[C@@H](C)C(=O)OC)O2)O1 (stereo partly specified) | 0.37
7 | CCCNC(=O)[C@@H]1c2ccccc2C(=O)N(c2ccc(C)cn2)[C@H]1c1ccc(CO)cc1 | 0.0211
8 | CCOC(=O)[C@H](CC(C)C)NC(=O)CCC1CC(OC(=O)NCCc2ccc(F)cc2)CC2(CCCC(COC(=O)NCc3ccccc3)O2)O1 (stereo partly specified) | 0.561
9 | CCOC(=O)CCN1C(=O)[C@H]2[C@H]3[C@H](O)[C@H](O)CC(=O)[C@H]3CC[C@H]2C1=O | 0.418
10 | C=CCC(OC(C)=O)[C@@H]1[C@@H](N(Cc2cc3ccccc3o2)C(=O)Cc2ccc(F)cc2)c2cc(OCCCO)ccc2N1C(=O)Cc1ccc(OC)cc1 (stereo partly specified) | 0.102
11 | CCOC(=O)NN=C1C[C@@H](O)[C@@H](O)[C@@H]2[C@@H]3C(=O)N(C[C@@H]4CCCO4)C(=O)[C@@H]3CC[C@@H]12 | 0.0306
